Bioassay records: PubChem BioAssay, National Center for Advancing Translational Sciences (NCATS)
Only some compounds are listed: those with a hit (about 5.7% of all), similar ones and a draw of the others.
JMJD2A Tudor inh: qHTS Assay for Inhibitors of JMJD2A-Tudor Domain; Lysine-specific demethylase 4A (Homo sapiens), O75164; AlphaScreen JMJD2A-Tudor / H3K4me3 peptide binding; Potency, µM (doses to about 114 µM), for inactives: at the top dose activity change, negative = inhibition, most hits filed as inhibitors; 390,000 compounds, 4.4% hits; also: potency is read from the fitted curve at half-maximal effect; % is scaled to controls: 0 for no effect and ±100 for the full control effect; nearly all actives have a fitted effect of over 50% in size
L3MBTL1 block: qHTS Assay for the Inhibitors of L3MBTL1; AlphaScreen L3MBTL1–H3K9me1 peptide binding; Potency, µM (doses to about 57.1 µM), inactives show top-dose activity, negative = inhibition, usual class: inhibitors; 230,000 compounds, 0.66% hits; AID 485360, 2010; also: potency is read from the fitted curve at half-maximal effect; % is scaled to controls: 0 for no effect and ±100 for the full control effect; nearly all actives have a fitted effect of over 60% in size
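L3MBTL1 50 nM + b-AHA-H3(1-15)K9me1 75 nM, 30 min RT; compound added, 30 min RT; streptavidin donor/Ni-chelate acceptor beads 10 ug/mL each final, 30 min RT dark; AlphaScreen read.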
BAZ2B block: qHTS Assay for Inhibitors of BAZ2B; AlphaScreen BAZ2B-H3K14Ac peptide displacement; AID 504333, 2011; Bromodomain adjacent to zinc finger domain protein 2B (Homo sapiens), Q9UIF8; Potency, µM (highest dose often 114 µM), for the others: at the top dose activity change, negative = inhibition, usual class: inhibitors; 360,000 compounds, 4.4% hits; also: potency is read from the fitted curve at half-maximal effect; % is scaled to controls: 0 for no effect and ±100 for the full control effect; nearly all actives have a fitted effect of over 60% in size
Target sequence (Q9UIF8 whole entry, looked up, the tested form may be a part): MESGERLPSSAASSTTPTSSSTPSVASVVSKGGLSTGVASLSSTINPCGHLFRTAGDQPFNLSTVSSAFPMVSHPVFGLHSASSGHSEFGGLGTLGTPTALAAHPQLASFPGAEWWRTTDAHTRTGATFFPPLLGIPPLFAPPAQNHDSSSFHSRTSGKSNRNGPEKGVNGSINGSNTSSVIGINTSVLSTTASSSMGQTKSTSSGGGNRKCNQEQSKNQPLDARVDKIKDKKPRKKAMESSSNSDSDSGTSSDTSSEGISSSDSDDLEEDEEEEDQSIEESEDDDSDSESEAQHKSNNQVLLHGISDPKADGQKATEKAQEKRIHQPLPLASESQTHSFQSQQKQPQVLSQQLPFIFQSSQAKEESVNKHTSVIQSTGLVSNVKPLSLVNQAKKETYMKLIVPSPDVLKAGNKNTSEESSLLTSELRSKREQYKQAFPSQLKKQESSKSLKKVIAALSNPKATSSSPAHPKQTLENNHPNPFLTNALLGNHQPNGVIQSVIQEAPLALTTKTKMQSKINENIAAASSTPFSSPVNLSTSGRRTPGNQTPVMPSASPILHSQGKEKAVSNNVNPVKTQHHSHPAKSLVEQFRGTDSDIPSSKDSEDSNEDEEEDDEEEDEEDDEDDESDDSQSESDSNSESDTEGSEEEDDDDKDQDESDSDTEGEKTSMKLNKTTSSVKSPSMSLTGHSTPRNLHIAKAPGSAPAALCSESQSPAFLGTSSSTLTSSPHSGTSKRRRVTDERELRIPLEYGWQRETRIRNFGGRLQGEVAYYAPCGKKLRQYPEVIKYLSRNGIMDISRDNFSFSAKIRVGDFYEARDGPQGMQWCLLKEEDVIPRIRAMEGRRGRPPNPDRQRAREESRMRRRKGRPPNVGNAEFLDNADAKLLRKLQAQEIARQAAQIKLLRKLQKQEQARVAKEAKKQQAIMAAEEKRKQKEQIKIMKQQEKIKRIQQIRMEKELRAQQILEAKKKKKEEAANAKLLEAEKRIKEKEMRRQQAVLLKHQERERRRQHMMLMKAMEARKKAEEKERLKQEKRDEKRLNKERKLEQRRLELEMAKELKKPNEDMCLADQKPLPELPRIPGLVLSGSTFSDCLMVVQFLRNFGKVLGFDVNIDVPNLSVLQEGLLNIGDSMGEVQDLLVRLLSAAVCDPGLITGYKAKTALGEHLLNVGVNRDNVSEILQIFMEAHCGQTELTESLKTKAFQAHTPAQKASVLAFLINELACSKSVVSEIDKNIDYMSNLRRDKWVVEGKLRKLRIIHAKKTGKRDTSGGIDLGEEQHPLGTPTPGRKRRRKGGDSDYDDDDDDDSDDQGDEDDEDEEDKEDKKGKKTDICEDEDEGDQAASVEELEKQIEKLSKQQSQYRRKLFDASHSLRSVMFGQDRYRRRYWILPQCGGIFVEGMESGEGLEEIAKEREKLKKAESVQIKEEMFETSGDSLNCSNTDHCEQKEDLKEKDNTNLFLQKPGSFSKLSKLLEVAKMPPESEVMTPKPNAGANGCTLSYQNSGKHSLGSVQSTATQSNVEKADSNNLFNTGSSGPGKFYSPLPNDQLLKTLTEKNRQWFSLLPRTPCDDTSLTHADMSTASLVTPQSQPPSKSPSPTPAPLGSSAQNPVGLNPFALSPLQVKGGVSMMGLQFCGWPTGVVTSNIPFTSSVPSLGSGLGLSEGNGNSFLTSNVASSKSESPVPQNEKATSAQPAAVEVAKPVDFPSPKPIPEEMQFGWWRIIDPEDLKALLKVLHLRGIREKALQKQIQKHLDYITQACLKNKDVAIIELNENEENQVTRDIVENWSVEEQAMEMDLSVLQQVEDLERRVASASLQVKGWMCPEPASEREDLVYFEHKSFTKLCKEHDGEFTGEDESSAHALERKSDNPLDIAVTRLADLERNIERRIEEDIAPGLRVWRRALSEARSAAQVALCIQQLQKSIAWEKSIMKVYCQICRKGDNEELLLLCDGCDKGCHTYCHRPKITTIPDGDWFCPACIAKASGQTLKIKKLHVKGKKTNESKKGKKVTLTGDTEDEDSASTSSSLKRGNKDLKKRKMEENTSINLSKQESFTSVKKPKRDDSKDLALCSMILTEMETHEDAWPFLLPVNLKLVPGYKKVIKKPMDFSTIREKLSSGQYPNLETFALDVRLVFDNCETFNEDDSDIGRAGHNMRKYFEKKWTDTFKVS
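Protein-peptide AlphaScreen: BAZ2B 50 nM, b-H3K14Ac 50 nM, 1x PBS pH 7.4 + 0.01% Tween-20. Preincubation 30 min RT; cpd 30 min RT (top 110 uM); beads 20 min RT, light-protected.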
PI5P4K alpha inh: qHTS for Inhibitors of phosphatidylinositol 5-phosphate 4-kinase (PI5P4K); 330,000 compounds, 1.2% hits; Phosphatidylinositol 5-phosphate 4-kinase type-2 alpha (Homo sapiens), P48426; PI5P4Kalpha enzyme, ADP-Glo luminescence, 60 min; stronger effect = lower value; max response, %; AID 652105, 2013; active = max response of -50% or lower; inconclusive = between -30% and -50%; inactive = -30% or higher; also: value at the top dose of about 77 µM; % is scaled to controls: 0 for no effect and ±100 for the full control effect
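Single end-point luminescence (ADP-Glo) quantified ADP from PI5P4Kalpha turnover; ATP 5 microM final, 1 h at RT, 0.1% CHAPS and 0.28 mM EGTA in HEPES pH 7.4.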
JMJD2E inh: qHTS Assay for Inhibitors of Human Jumonji Domain Containing 2E (JMJD2E); Potency, µM (series often up to 57.1 µM), inactives show at the top dose activity change, negative = inhibition, hits mostly inhibitors; 230,000 compounds, 1.6% hits; JMJD2E catalytic domain, FDH-coupled NADH fluorescence (FDH is formaldehyde dehydrogenase); Lysine-specific demethylase 4E (Homo sapiens), B2RXH2; active = well fitted inhibition curve with a large enough effect, not every such curve was filed as active; inconclusive = small, poorly fitted or top-dose-only effect, or another doubt; inactive = no such curve, though single readings can be large or run the other way;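 also: potency is read from the fitted curve at half-maximal effect; 0% = wells with enzyme and -100% = buffer wells without enzyme; nearly all actives have a fitted effect of over 50% in size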
HP1b chromo inh: HTS for Inhibitors of HP1-beta Chromodomain Interactions with Methylated Histone Tails; Chromobox protein homolog 1 (Homo sapiens), P83916; AlphaScreen HP1-beta / biotin-H3K9me3 peptide binding; Potency, µM (doses to about 114 µM), without a hit: top-dose activity change, negative = inhibition, hits mostly inhibitors; 390,000 compounds, 0.56% hits; AID 540317, 2011; also: potency is read from the fitted curve at half-maximal effect; nearly all actives have a fitted effect of over 70% in size
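AlphaScreen: HP1-beta (50 nM) preformed 30 min with biotin-H3(1-18)K9me3 peptide (50 nM) in PBS pH 7.4, 0.01% Tween-20. Compound added for 30 min at RT, then streptavidin donor/nickel chelate acceptor beads (10 ug/mL) for 30 min.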
* marks the source's active call; other numbers are inactive results; [ ] = another dose, or the depositor's remark. Unless noted, calls follow the shape of the dose curve; as a rule, active = well fitted inhibition curve with a large enough effect; inconclusive = small, poorly fitted or top-dose-only effect; inactive = no such curve, though single readings can be large or run the other way.

How did COc1ccccc1N1CCN(Cc2ccc(C(=O)O)cc2)CC1 do in these assays?
JMJD2A Tudor inh: 6%; L3MBTL1 block: 1%; BAZ2B block: -21%; PI5P4K alpha inh: 2; HP1b chromo inh: 45%

What do the screens show for `O=C(CC1C(=O)NCCN1CCCc1ccccc1)NCCc1ccccc1Cl` (stereo unspecified)?
JMJD2A Tudor inh: -28%; BAZ2B block: -28%; PI5P4K alpha inh: -5; HP1b chromo inh: 34%

Results for O=C1/C(=C\c2ccco2)NC(=S)N1c1ccccc1 ?
JMJD2A Tudor inh: 56µM*; L3MBTL1 block: 7%; BAZ2B block: -5%; PI5P4K alpha inh: inconclusive; JMJD2E inh: -3%; HP1b chromo inh: inconclusive

Results for CCSc1ccc([C@@H]2[C@@H]3C(=O)N(CC)C(=O)[C@@H]3[C@]3(C(=O)OC)CCCN23)cc1 ?
JMJD2A Tudor inh: -16%; L3MBTL1 block: 4%; BAZ2B block: -10%; PI5P4K alpha inh: -7; HP1b chromo inh: 35%

How did Cc1cnc(C(=O)Oc2c(C)ccc(C)c2C)cn1 do in these assays?
JMJD2A Tudor inh: -3%; BAZ2B block: -10%; PI5P4K alpha inh: 2; JMJD2E inh: -5%; HP1b chromo inh: 33%

Results for C/C(=N\NC(=O)CCCNc1ccc(C)cc1)c1ccccn1 ?
JMJD2A Tudor inh: inconclusive; L3MBTL1 block: -18%; BAZ2B block: 56µM*; PI5P4K alpha inh: 1; JMJD2E inh: inconclusive; HP1b chromo inh: 7%

What do the screens show for `CN(C)CCC[C@]1(c2ccc(F)cc2)OCc2cc(C#N)ccc21`?
JMJD2A Tudor inh: -3%; BAZ2B block: -18%; PI5P4K alpha inh: 14; HP1b chromo inh: 22%

Results for CCc1ccc(NCc2cc3cc4c(cc3n(CC(=O)Nc3cccc(OC)c3)c2=O)OCO4)cc1 ?
JMJD2A Tudor inh: inconclusive; BAZ2B block: -27%; HP1b chromo inh: 0%

What do the screens show for `O=S(=O)(c1ccccc1)N1CCN(Cc2cccc(Br)c2)CC1`?
JMJD2A Tudor inh: 28µM*; PI5P4K alpha inh: -3; HP1b chromo inh: inconclusive

Results for O=C1CCN(Cc2ccc(O)cc2)CCN1[C@H](CO)c1ccccc1 ?
JMJD2A Tudor inh: -9%; L3MBTL1 block: 42%; BAZ2B block: 14%; PI5P4K alpha inh: -1; HP1b chromo inh: 29%

Results for Cc1ccc(NC(=O)c2cc3nc(-c4ccc5c(c4)OCO5)cc(C(F)(F)F)n3n2)cc1Cl ?
JMJD2A Tudor inh: 2%; BAZ2B block: -15%; HP1b chromo inh: 34%

Results for C/C(CCC1CC(C)(C)OC1=O)=N\NC(N)=S (stereo unspecified) ?
JMJD2A Tudor inh: 79µM*; L3MBTL1 block: 10%; BAZ2B block: inconclusive; PI5P4K alpha inh: 1; JMJD2E inh: 0%; HP1b chromo inh: -8%

How did COc1ccc(CNC(=O)C2Cc3ccccc3CN2C(=O)c2ccco2)cc1 (stereo unspecified) do in these assays?
JMJD2A Tudor inh: -11%; BAZ2B block: -24%; PI5P4K alpha inh: -6; JMJD2E inh: 9%; HP1b chromo inh: 36%

Results for Cc1ccc(C(=O)c2sc(Nc3ccc(F)cc3)nc2N)c(C)c1 ?
JMJD2A Tudor inh: 79µM*; BAZ2B block: 40µM*; HP1b chromo inh: inconclusive

What do the screens show for `Nc1ccn(CCCNCC(c2ccccc2)c2ccccc2)c(=O)n1`?
PI5P4K alpha inh: -1

Results for COc1ccc(C2C(C(=O)c3ccco3)=C(O)C(=O)N2c2nnc(C)s2)cc1OC (stereo unspecified) ?
JMJD2A Tudor inh: 25µM*; BAZ2B block: -3%; PI5P4K alpha inh: 9; HP1b chromo inh: -6%

What do the screens show for `Cc1cc(C)n(-c2nnc(Nc3ccc(C)c(Cl)c3)c3ccccc23)n1`?
JMJD2A Tudor inh: -4%; BAZ2B block: 9%; HP1b chromo inh: 33%

How did CCOC(=O)C1=C(C)N(C[C@@H]2CC[C@@H](Cc3ccc(-c4ccccc4)cc3)O2)C(=O)NC1c1ccc(SCc2ccco2)c([N+](=O)[O-])c1 (stereo partly specified) do in these assays?
JMJD2A Tudor inh: 40µM*; L3MBTL1 block: 32µM*; PI5P4K alpha inh: -70*; HP1b chromo inh: -8%

Results for C/C(=N\NC(=S)NC(C)C)c1ccc2c(c1)OCCO2 ?
JMJD2A Tudor inh: inconclusive; L3MBTL1 block: -15%; BAZ2B block: inconclusive; PI5P4K alpha inh: 2; JMJD2E inh: -7%; HP1b chromo inh: 50µM*

How did CSc1nc2ccc(S(=O)(=O)N3CCOCC3)cc2s1 do in these assays?
JMJD2A Tudor inh: -8%; L3MBTL1 block: -2%[11.4 µM]; BAZ2B block: -3%; JMJD2E inh: -5%; HP1b chromo inh: 25%

Results for COc1ccc(N2CCN(C3CCCCC3NS(=O)(=O)c3ccc(Cl)cc3)CC2)cc1 (stereo unspecified) ?
JMJD2A Tudor inh: inconclusive; BAZ2B block: 10µM*; PI5P4K alpha inh: 7; HP1b chromo inh: 7%

How did O=C(CN1CCN(c2ccc(O)cc2)CC1)Nc1cc([N+](=O)[O-])ccc1Cl do in these assays?
JMJD2A Tudor inh: inconclusive; L3MBTL1 block: -4%; BAZ2B block: inconclusive; PI5P4K alpha inh: 5; JMJD2E inh: 14µM*; HP1b chromo inh: -21%

How did Fc1cccc(CNc2ncnc3ccc(-c4cccc(Cl)c4)cc23)c1 do in these assays?
L3MBTL1 block: 8%; BAZ2B block: -5%
